Among the test systems are RPMI-8226 leukemia; OVCAR-8 ovarian; OVCAR-5 ovarian; OVCAR-4 ovarian; SK-OV-3 ovarian; IGROV1 ovarian; OVCAR-3 ovarian; HS 578T breast; NCI/ADR-RES ovarian; T-47D breast.
Holding throughout (experiment): NCI-60 one-dose screen, 48 h (100 = growth as untreated, 0 = no growth, -100 = all killed)
Settings in all cases: 10 µM unless noted

Compounds without any hit were thinned out: in the full panel of roughly 83,000, 20% have a hit.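 Plates (96-well) were seeded with cells, treated with compound at one concentration, and incubated for 48 hours before percent growth was determined.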 A number with no mark means an inactive call. Active and inactive are the calls of the source. How the source made its calls: active means growth percent below 10; inactive means the rest.

Take `CNc1cccc2c1C(=O)c1cccc(N)c1C2=O`: the growth in the test with RPMI-8226 leukemia was 38.9%; in the test with OVCAR-8 ovarian it was 64.5%; with OVCAR-5 ovarian, 73.8%; in the test on OVCAR-4 ovarian, 57.6%; in the test on SK-OV-3 ovarian it was 60.5%; in the test on IGROV1 ovarian, 67.5%. In addition, the growth with OVCAR-3 ovarian was 32.2%; in the test with HS 578T breast, 19.4%; in the test on NCI/ADR-RES ovarian, 85%; in the test with T-47D breast, 45.9%.

Turning to `COc1cc([C@H](C)c2ccc3ccccc3c2)cc(OC)c1OC`, the growth is 15.9% in the test on RPMI-8226 leukemia; 23.2% with OVCAR-8 ovarian; 62.1% in the test on OVCAR-5 ovarian; 40.6% in the test with OVCAR-4 ovarian; 31% in the test with SK-OV-3 ovarian; 36% in the test with IGROV1 ovarian. Besides, the growth was -19.7% (active) in the test with OVCAR-3 ovarian, 30.2% in the test on HS 578T breast, 17.9% with NCI/ADR-RES ovarian and 42.2% in the test on T-47D breast.

Regarding `Cn1c2c(c3ccc(-c4ccn[nH]4)cc3c1=O)C(=O)c1ccccc1-2`, the growth was -11.6% (active) in the test with RPMI-8226 leukemia; 29.4% with OVCAR-8 ovarian; 86% with OVCAR-5 ovarian; 74% with OVCAR-4 ovarian; 74.2% in the test on SK-OV-3 ovarian; 45.6% in the test on IGROV1 ovarian. In addition, the growth with OVCAR-3 ovarian was 60.3%; in the test on HS 578T breast it was 85.8%; with NCI/ADR-RES ovarian, 53.2%; in the test with T-47D breast, 32.2%.

For `C[C@H](Oc1cc(-c2cnn(C3CCNCC3)c2)cnc1N)c1c(Cl)ccc(F)c1Cl`, the growth with RPMI-8226 leukemia was 23.3%; with OVCAR-8 ovarian, 77.7%; in the test on OVCAR-5 ovarian, 94.3%; in the test on OVCAR-4 ovarian it was 66.7%; with SK-OV-3 ovarian, 87.2%; with IGROV1 ovarian, 71.9%. Further, the growth with OVCAR-3 ovarian was 72.3%; in the test with HS 578T breast it was 56.5%; in the test with NCI/ADR-RES ovarian it was 85.1%; in the test on T-47D breast, 55.7%.

On to `CCCCn1c(=O)c(/C=C/C(=O)/C=C/c2cc3ccccc3n(CCCC)c2=O)cc2ccccc21`, for which the growth with RPMI-8226 leukemia was -32.1% (active); with OVCAR-8 ovarian it was -0.92% (active); in the test on OVCAR-5 ovarian it was 25.9%; in the test on OVCAR-4 ovarian, 28.5%; with SK-OV-3 ovarian, 15.6%; in the test on IGROV1 ovarian, 1.5% (active). The growth with OVCAR-3 ovarian was -15.7% (active); with HS 578T breast, 30%; in the test with NCI/ADR-RES ovarian it was 22.8%; with T-47D breast, 20.8%.

For the molecule `N#Cc1ccc(N2Cc3cc(Cl)ccc3OC3=C2C(=O)N(Cc2ccc(F)cc2)C3=O)cc1`, the growth was -21.8% (active) in the test on RPMI-8226 leukemia; -26.9% (active) in the test with OVCAR-8 ovarian; -1.59% (active) in the test with OVCAR-5 ovarian; -25.8% (active) in the test on OVCAR-4 ovarian; 102% with SK-OV-3 ovarian; -5.53% (active) in the test with IGROV1 ovarian. The growth with OVCAR-3 ovarian was -89% (active); with HS 578T breast, 27%; with NCI/ADR-RES ovarian, 10.1%; in the test with T-47D breast, -70.3% (active).

`CCO/C=N/S(=O)(=O)c1cc2c(cc1Cl)NC=NS2(=O)=O`: the growth is 104% in the test on RPMI-8226 leukemia; 100% with OVCAR-8 ovarian; 112% with OVCAR-5 ovarian; 117% in the test on OVCAR-4 ovarian; 104% in the test on SK-OV-3 ovarian; 104% in the test with IGROV1 ovarian. The growth in the test on OVCAR-3 ovarian is 105%; in the test with HS 578T breast, 101%; in the test on NCI/ADR-RES ovarian, 109%; in the test on T-47D breast it was 105%.

Regarding `CC(C)C1=C[C@@]23CC[C@H]4[C@](C)(COCCC#N)CCC[C@]4(C)[C@H]2C[C@@H]1[C@@H]1[C@H]3[C@@H](OCCC#N)CC[C@@H]1OCCC#N`, the growth is 18.7% with RPMI-8226 leukemia; 34.4% in the test with OVCAR-8 ovarian; 65.9% in the test on OVCAR-5 ovarian; 27.1% in the test with OVCAR-4 ovarian; 64.3% in the test on SK-OV-3 ovarian; 23.5% in the test with IGROV1 ovarian. Besides, the growth was 37.1% with OVCAR-3 ovarian, 64.5% in the test with HS 578T breast, 27.8% in the test with NCI/ADR-RES ovarian and 10.5% in the test with T-47D breast.

Consider `COc1ccc(OCC(=O)OC(C)C)cc1`, for which the growth with RPMI-8226 leukemia was 106%; in the test on OVCAR-8 ovarian it was 105%; with OVCAR-5 ovarian it was 99.6%; in the test on OVCAR-4 ovarian, 101%; in the test on SK-OV-3 ovarian, 112%; with IGROV1 ovarian, 103%. Further, the growth in the test on OVCAR-3 ovarian is 99.1%; in the test on HS 578T breast it was 100%; in the test with NCI/ADR-RES ovarian, 93.3%; in the test with T-47D breast, 101%.

Consider `Cc1nccc2c3ccc(OCc4cn(-c5ccc(Cl)cc5)nn4)cc3n(CC(C)C)c12`, for which the growth with RPMI-8226 leukemia is -35.1% (active); with OVCAR-8 ovarian, 25.2%; in the test with OVCAR-5 ovarian, 44.2%; with OVCAR-4 ovarian it was 30.5%; in the test on SK-OV-3 ovarian it was 24.2%; in the test with IGROV1 ovarian, 44.4%. The growth in the test with OVCAR-3 ovarian is 35.3%; in the test on HS 578T breast it was 38.8%; in the test with NCI/ADR-RES ovarian, 14.1%; with T-47D breast, 14%.

Regarding `COc1cc(-c2nn(-c3ccc(Br)cc3)cc2CO)ccc1O`, the growth in the test on RPMI-8226 leukemia is 84.6%; with OVCAR-8 ovarian it was 94.9%; in the test on OVCAR-5 ovarian, 101%; in the test with OVCAR-4 ovarian, 94.7%; with SK-OV-3 ovarian, 105%; in the test with IGROV1 ovarian it was 115%. For the same molecule, the growth in the test on OVCAR-3 ovarian was 103%; with HS 578T breast it was 88.9%; in the test with NCI/ADR-RES ovarian, 99.3%; in the test with T-47D breast it was 80.3%.

For `COC(=O)c1cc2c3c(cc(O)c2[nH]1)N(C(=O)C1Cc2cc(OC)c(OC)c(OC)c2N1)CC3CCl` (stereo not given), the growth with RPMI-8226 leukemia was -13.2% (active); in the test with OVCAR-8 ovarian it was -50.5% (active); in the test on OVCAR-5 ovarian, -61.1% (active); in the test with OVCAR-4 ovarian it was -98.7% (active); with SK-OV-3 ovarian, -44.9% (active); in the test with IGROV1 ovarian, -10.6% (active). Besides, the growth is -83% (active) with OVCAR-3 ovarian, 1.21% (active) in the test with HS 578T breast, -34.6% (active) in the test on NCI/ADR-RES ovarian and -48.9% (active) with T-47D breast.

Turning to `CC(=O)ON1CCCC(P(=O)(OCOC(=O)C(C)(C)C)OCOC(=O)C(C)(C)C)C1=O` (stereo not given), the growth with RPMI-8226 leukemia was -47.5% (active); with OVCAR-8 ovarian, -0.681% (active); in the test with OVCAR-5 ovarian it was 17.7%; in the test with OVCAR-4 ovarian it was 13.3%; with SK-OV-3 ovarian, 6.56% (active); in the test on IGROV1 ovarian, -28.4% (active). For the same molecule, the growth with OVCAR-3 ovarian is 2.58% (active); in the test on HS 578T breast, 1.28% (active); in the test on NCI/ADR-RES ovarian it was -2.01% (active); in the test on T-47D breast, 16.4%.
